# ARNT TACC3 PPI: disrupts binding between human ARNT and TACC3. Q9Y6A5. AlphaScreen His-ARNT PAS-B/GST-TACC3 binding, luminescence; TACC3 fragment carries E629A point mutation. inhibition, % at 9.99 µM. 0.66% of 390,000 active. AID 623870;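 active means mean inhibition of replicates at least 50% and at least half of replicates each reaching 50%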;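 further: 0% = complete ARNT plus TACC3 wells and 100% = ARNT alone without TACC3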
# hiPSC survival: enhancers of human iPSC single-cell survival; hiPSC single-cell survival, ATPlite luminescence; 100% = ROCK inhibitor wells, 0% = DMSO; survival enhancement, % at 20 µM; 0.044% of 360,000 active; AID 602274; in the data active means survival enhancement above about 18%;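 further: cells exposed to compounds for 16 hours before the ATP read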
# ABCB6 inh MLPCN: inhibitors of human ABC transporter ABCB6. Q9NP58. K562-ABCB6 porphyrin accumulation, flow cytometry, 1 h; stronger effect = lower value. fluorescence ratio to DMSO, % at 10 µM. 0.19% of 360,000 active;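 active means fluorescence ratio to DMSO below 75%, the collection mean minus 3 SD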;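 further: signal is porphyrin accumulated inside mitochondria; 100% equals median channel fluorescence of DMSO control wells; lower ratio means ABCB6 inhibition with less porphyrin fluorescence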
# CendR NRP1 mod: alters CendR peptide binding to human NRP-1; AID 602438; O14786; inhibition, % at 25 µM; 0.85% of 360,000 active; FAM-RPARPAR peptide binding to NRP-1, fluorescence polarization;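 active means inhibition or corrected inhibition above about 18%, plus a signal ratio from 0.5 to 1.5, limit read from the data, passing the limit was not always enough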
# Target sequence (O14786 whole entry, looked up): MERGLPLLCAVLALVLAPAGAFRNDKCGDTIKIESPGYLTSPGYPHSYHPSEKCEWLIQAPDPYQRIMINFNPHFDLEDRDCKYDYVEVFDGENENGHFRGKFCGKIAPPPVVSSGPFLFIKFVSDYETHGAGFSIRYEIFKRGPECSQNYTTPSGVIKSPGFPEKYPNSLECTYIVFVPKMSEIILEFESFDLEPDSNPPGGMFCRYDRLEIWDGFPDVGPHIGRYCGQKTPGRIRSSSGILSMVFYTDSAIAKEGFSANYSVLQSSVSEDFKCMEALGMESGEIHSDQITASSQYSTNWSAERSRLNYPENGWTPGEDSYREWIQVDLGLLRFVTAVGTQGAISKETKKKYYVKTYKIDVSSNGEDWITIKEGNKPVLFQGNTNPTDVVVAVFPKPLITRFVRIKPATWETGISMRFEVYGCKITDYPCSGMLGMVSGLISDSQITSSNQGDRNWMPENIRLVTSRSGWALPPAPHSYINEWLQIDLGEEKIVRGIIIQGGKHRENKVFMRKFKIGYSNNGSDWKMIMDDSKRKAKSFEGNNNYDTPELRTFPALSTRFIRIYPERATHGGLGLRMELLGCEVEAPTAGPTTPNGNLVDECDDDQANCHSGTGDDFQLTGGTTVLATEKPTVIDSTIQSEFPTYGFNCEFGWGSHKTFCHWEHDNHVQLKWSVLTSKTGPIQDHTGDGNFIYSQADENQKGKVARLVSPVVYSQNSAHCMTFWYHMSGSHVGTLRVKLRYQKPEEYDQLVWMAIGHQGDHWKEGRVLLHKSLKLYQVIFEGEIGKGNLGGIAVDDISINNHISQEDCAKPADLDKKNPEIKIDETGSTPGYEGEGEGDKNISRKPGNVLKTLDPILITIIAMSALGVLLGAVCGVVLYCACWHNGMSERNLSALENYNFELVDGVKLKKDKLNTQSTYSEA
# GSIS activator: primary screen for activators of insulin secretion dependent on glucose, INS-1E cells, GLuc reporter luminescence; AID 743287; INS-1E GLuc reporter insulin secretion, 2-3 h; 0.61% of 370,000 active; activation, % at 16.6 µM;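 active means lowest replicate activation of at least 40%, so every replicate reaches that level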;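 further: 0% = median of neutral control wells and 100% = median of IBMX positive control wells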
# An asterisk follows results filed as active; · = not tested or not shown; ! = a repeat was not active. Sampled rows, rich in hits. Any-hit rate of the full collection: about 1.8%.
SMILES,ARNT TACC3 PPI,hiPSC survival,ABCB6 inh MLPCN,CendR NRP1 mod,GSIS activator
CSc1ccc(-c2cc3c(c4c2ccn4C)C2CCC3C2)cc1 (centres undefined),·,0,97,25*,6
O=C(/C=C/c1ccc(Br)cc1)c1ccco1,·,-3,102,11,3
COc1cc2c(C#N)c(N3CCCC3)nc(N)c2c(N)n1,34*!,1,106,30*!,8
Cc1ccc(C(=O)Nc2ccc3c(c2)CCC3)cc1S(=O)(=O)N1CCOCC1,·,0,98,0,-6
Cc1nn2c(NCCOCCO)c3c(nc2c1-c1ccccc1)CCC3,6,0,96,19,3
COc1ccc(S(=O)(=O)N2CCN(Cc3cccc(F)c3)CC2)cc1,-19,0,98,7,-6
COc1ccc(S(=O)(=O)N(C)C[C@@H]2Oc3c(NS(=O)(=O)c4ccc(Cl)cc4)cccc3C(=O)N([C@H](C)CO)C[C@H]2C)cc1,2,·,·,·,-8
CC(C)CCOP(=O)(c1ccccc1)c1ccccc1,-7,0,94,0,64*
CC1(C)CC2CC(C)(CN2C(=O)COC(=O)c2cc(Cl)cc(Cl)c2N)C1 (centres undefined),14*,1,98,-1,-17
COc1ccc(-c2cnc3c(c2)C(=O)N([C@@H](C)CO)C[C@H](C)[C@@H](CN(C)C(=O)Cc2ccncc2)O3)cc1,-1,·,·,·,-5
Cc1[nH][nH]c(=O)c1C(c1ccc(-c2cccc(Cl)c2)o1)c1c(C)[nH][nH]c1=O,50*,0,99,-2,·
COC(=O)c1ccc(Oc2ccc(C(F)(F)F)cn2)cc1,0,-2,105,6,56*
Cc1ccc(Nc2nc(N)nc(CN3CCCCCC3)n2)cc1,50*,1,97,-25,·
Cc1cccc(C(=O)OCC(=O)Nc2c(C)n(C)n(-c3ccccc3)c2=O)c1,-1,0,90,19*,-6
O=C(c1ccccc1)N1CCC(O)(c2ccc3c(c2)OCO3)CC1,·,2,99,7,·
COc1ccc(C)cc1NC(=O)c1cccc(C(=O)Nc2cc(C)ccc2OC)c1,0,0,95,33*,-2
COc1ccc(NC(=O)Nc2ccc3c(c2)[C@H]2C[C@H](CC(=O)N4CCCCC4)O[C@@H](CO)[C@H]2O3)cc1,-7,·,·,·,-5
CC1=C(C(=O)N2CCOCC2)CC(CC(=O)NCCCN(C)C)C(=O)N1CCCN1CCCC1=O (centres undefined),·,1,99,2,41*
CN(C(=O)c1ccno1)c1nnc(-c2cnccn2)s1,·,-2,90,0,·
CO[C@@H]1CN(C)C(=O)c2ccc(NS(C)(=O)=O)cc2OC[C@@H](C)N(Cc2cncnc2)C[C@@H]1C,-10,·,·,·,-6
O=c1cnnc(N/N=C/c2ccccn2)[nH]1,78*,-1,99,17,-7
N#Cc1cccc(-c2ccc3c(c2)[C@@H]2[C@@H](CCN2Cc2ccncc2)[C@@H](CO)N3)c1,25*,·,·,·,15
Cc1cc(C(=O)c2ccccc2)cc(C)c1O,3,-1,95,-4,·
COCCN(C(=O)CN1CCCc2ccccc21)c1c(N)n(Cc2ccccc2)c(=O)[nH]c1=O,15,4,95,26*,·
C[C@H]1CN([C@@H](C)CO)C(=O)c2cc(-c3cccc(F)c3)cnc2O[C@H]1CN(C)CC1CCOCC1,-5,·,·,·,12
SMILES,ARNT TACC3 PPI,hiPSC survival,ABCB6 inh MLPCN,CendR NRP1 mod,GSIS activator
C[C@H]1CN([C@@H](C)CO)C(=O)c2cc(-c3ccccc3)cnc2O[C@@H]1CN(C)C(=O)Cc1cccnc1,0,·,·,·,6
Cc1ccc(C(=O)OCC(=O)NCc2ccccc2)cc1S(=O)(=O)N1CCCCC1,0,1,96,16,-2
COCC(=O)Nc1ccc2c(c1)OC[C@@H](C)N(C(=O)CC1CC1)C[C@H](C)[C@H](OC)CN(C)C2=O,·,·,·,·,-6
Cc1ccc(S(=O)(=O)N[C@@H]2C=C[C@H](CC(=O)NCc3ccncn3)O[C@@H]2CO)cc1,-15,·,·,·,8
O=C(C[C@@H]1C=C[C@H](NC(=O)C2CCOCC2)[C@@H](CO)O1)NCc1ccccc1Cl,·,·,·,·,3
COC(=O)C1=C(C)N(c2cccc(C)c2)C(=O)/C1=C\c1cccs1,5,-2,99,28*,·
C[C@@H]1CN([C@H](C)CO)C(=O)CCCn2cc(nn2)CO[C@H]1CN(C)C(=O)CCCN(C)C,-2,·,·,·,14
COc1ccc(OC)c2[nH]c(=O)c(CCNS(=O)(=O)c3ccc(C)cc3)cc12,-15,1,96,4,·
COc1ccc(C(=O)Cc2ccc3c(c2)OCO3)c(O)c1,-7,4,109,4,41*
c1ccc(-c2nnnn2-c2ccccc2)cc1,-11,2,102,12,8
CCOC(=O)c1sc(NC(=O)C(CC)Sc2nnc3c4ccccc4n(C(C)C)c3n2)nc1C (centres undefined),2,-2,93,6,5
Cn1cnc(S(=O)(=O)N2[C@@H]3CNC[C@H]2C3c2ccc(-c3ccccc3)cc2)c1 (some centres undefined),·,·,·,·,13
Cc1ccc(CNc2nc(NCc3ccccc3)nc3ccsc23)c(C)c1,·,-2,92,0,196*
CCCCOc1ccc(C2=NNC(=O)CC2)cc1,·,-1,101,-8,45*
CC1=C/C(=C(\c2cc(C)c(O)c(Br)c2)c2ccccc2S(=O)(=O)O)C=C(Br)C1=O,28,-1,102,46*,-24
Cc1c(C(=O)/C=C/N(C)C)nnn1-c1ccc(F)c(Cl)c1,·,-1,102,38*,7
Cc1nc(NC(=O)c2ccc(-c3cc4ccccc4oc3=O)cc2)ccc1Br,-5,-1,96,1,9
Cc1ccc(NC(=S)NCc2ccccn2)cc1,5,-3,105,-6,·
O=C(NCc1ccccc1Cl)c1cccc(NC(=O)c2ccccc2)c1,-24,1,101,18*,-27
O=C(N[C@H]1C=C[C@@H](CC(=O)N2CCCCC2)O[C@H]1CO)c1ccc2c(c1)OCO2,-1,·,·,·,4
COc1ccc2cc(C(=O)/C=C/c3cc(OC)c(OC)c(OC)c3)ccc2c1,14,0,101,27*,15
COc1ccc(CN(CC(=O)NCC2CCCO2)C(=O)CCC(=O)Nc2cc(C)on2)cc1 (centres undefined),-5,0,95,4,·
CC(C)Oc1cccc(C(=O)C2CCCN(C(=O)CCc3cnn(C)c3)C2)c1 (centres undefined),·,0,91,-5,55*

# Compound activity deposited in PubChem by several laboratories.
